This is a sample that favours compounds with a hit; in the whole collection about 4.5% have one here.
Gli-Sufu antag: Gli-Sufu pathway antagonism; inhibition, % at 5 µM; Sufu-KO-LIGHT fibroblasts, Gli luciferase reporter luminescence; AID 588413; hit rate 0.74% among 340,000;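 active = inhibition above about 55%, limit read from the data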
697 NFkB inh: inhibitors of the PMA/ionomycin-induced NF-kB reporter in 697 B cells | inhibition, % at 4 µM | AID 435022 | 697 B-cell NF-kB luciferase reporter, 16 h | hit rate 0.33% among 330,000; in the data active = inhibition above about 35%
Beta apoptosis: beta cell apoptosis inhibition. INS-1E cytokine-induced death, ATP luminescence, 48 h; percent of positive-control rescue, neutral wells zero. protection from apoptosis, % (concentration not given with the values). hit rate 0.8% among 300,000. AID 435005;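 active = Every replicate reaches about 75%, or at least half do and their mean reaches it too, limit read from the data; inconclusive = At least half of replicates reach the limit but their mean does not; inactive = Under half of replicates reach the limit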;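 note: higher means more ATP so stronger rescue from cytokine killing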
Jurkat NFkB inh: inhibitors of the PMA/ionomycin-induced NF-kB reporter in Jurkat cells; PMA/ionomycin-induced NF-kB luciferase reporter, luminescence; inhibition, % at 4 µM; hit rate 0.53% among 330,000; AID 435003; in the data active = inhibition above about 50%
Mdm2-MdmX inh: human Mdm2/MdmX binding inhibition; SaOS-2 split-luciferase Mdm2/MdmX complementation, luminescence; hit rate 3% among 330,000; inhibition, % at 8 µM; AID 485346;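 active = inhibition of at least 50% at 8 µM in the primary screen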
Target sequence (O15151 whole entry, looked up): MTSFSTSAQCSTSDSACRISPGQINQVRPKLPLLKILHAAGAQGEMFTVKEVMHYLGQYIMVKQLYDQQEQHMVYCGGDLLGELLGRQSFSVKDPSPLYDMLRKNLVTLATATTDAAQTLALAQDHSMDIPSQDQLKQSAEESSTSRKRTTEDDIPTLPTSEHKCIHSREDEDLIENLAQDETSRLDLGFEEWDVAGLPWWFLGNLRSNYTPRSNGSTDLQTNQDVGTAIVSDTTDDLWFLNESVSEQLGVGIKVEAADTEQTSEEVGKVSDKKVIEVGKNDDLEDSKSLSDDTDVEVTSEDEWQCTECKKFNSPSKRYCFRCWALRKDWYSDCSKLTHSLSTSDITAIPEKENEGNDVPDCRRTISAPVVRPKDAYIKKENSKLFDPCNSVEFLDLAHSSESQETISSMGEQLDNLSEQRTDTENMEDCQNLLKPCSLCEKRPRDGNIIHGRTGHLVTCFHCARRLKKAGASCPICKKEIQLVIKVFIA
Target sequence (Q00987 whole entry, looked up): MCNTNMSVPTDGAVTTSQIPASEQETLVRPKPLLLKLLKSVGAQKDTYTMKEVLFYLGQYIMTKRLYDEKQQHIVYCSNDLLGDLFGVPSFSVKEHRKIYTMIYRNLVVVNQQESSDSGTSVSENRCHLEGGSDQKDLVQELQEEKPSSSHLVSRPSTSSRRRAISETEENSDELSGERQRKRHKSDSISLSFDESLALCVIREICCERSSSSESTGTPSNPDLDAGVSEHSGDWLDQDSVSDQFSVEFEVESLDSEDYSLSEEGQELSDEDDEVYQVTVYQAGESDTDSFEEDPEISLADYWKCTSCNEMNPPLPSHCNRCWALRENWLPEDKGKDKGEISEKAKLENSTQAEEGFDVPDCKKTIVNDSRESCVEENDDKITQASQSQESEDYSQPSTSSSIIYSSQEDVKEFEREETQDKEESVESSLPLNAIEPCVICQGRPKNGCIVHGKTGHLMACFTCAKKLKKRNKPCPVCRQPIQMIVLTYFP
CSC inhib: cancer stem cell inhibition | cancer stem cell-like cells viability, luminescence | inhibition, % at 7.5 µM | hit rate 1.1% among 300,000; in the data active = inhibition above about 75%; inconclusive = no clear call, values can overlap the other calls; tested in HMLE shEcad cells
Gli antag conf: confirmation of Gli-SUFU pathway antagonists; Sufu-KO-LIGHT cells, Gli luciferase reporter, luminescence; hit rate 40% among 2,500; inhibition, % at 5 µM; AID 602428; shares compounds with Gli-Sufu antag;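 active = mean inhibition at 5 µM reaching about 45%, limit read from the data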
SufuKO cytotox: counter-screen for Gli-SUFU antagonists: cytotoxicity; hit rate 32% among 2,500; shares compounds with Gli-Sufu antag; cytotoxicity, % at 5 µM; Sufu-KO-LIGHT cells cytotoxicity, ATP luminescence;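 active = mean cytotoxicity at 5 µM above about 25%, limit read from the data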;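 note: cells exposed to compound overnight for roughly 16 to 18 hours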
Wnt3a cs: counter-screen for Gli-SUFU antagonists: Wnt3a reporter inhibition; hit rate 20% among 2,500; AID 651995; inhibition, % at 6.25 µM; Wnt-LIGHT cells, Wnt3a-driven luciferase reporter, luminescence; shares compounds with Gli-Sufu antag;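 active = mean inhibition above about 25%, limit read from the data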
Each line names hits and unclear results; the compound was inactive in the other large screens (follow-up assays come after a bar, where shown).

COc1ccc(N(CC(=O)NCCSCc2ccc(C)cc2)S(=O)(=O)c2ccccc2)cc1	Gli-Sufu antag 95.1 | Gli antag conf inactive | SufuKO cytotox inactive | Wnt3a cs inactive
Nc1ccc2ccccc2c1C(=O)c1ccccc1	none (no result: 697 NFkB inh, Beta apoptosis, Jurkat NFkB inh, Mdm2-MdmX inh, CSC inhib)
Cc1c2cnn(CC(=O)NCCN3CCOCC3)c(=O)c2c(C)n1Cc1ccccc1F	none (no result: 697 NFkB inh, Beta apoptosis, Jurkat NFkB inh, Mdm2-MdmX inh, CSC inhib)
Cc1ccc(C(=O)N2CCN3C(=O)c4ccccc4C23c2ccc(Cl)cc2)cc1 (stereo not given)	Gli-Sufu antag 56 | Gli antag conf 61 | SufuKO cytotox inactive | Wnt3a cs inactive
CN(CC(=O)Nc1c(Cl)cccc1Cl)C(=O)c1ccc2nc[nH]c2c1	none
CC(=O)Oc1ccc(C23c4ccccc4C2(OC(C)=O)c2cc(OC(C)=O)ccc23)cc1 (stereo not given)	none (no result: 697 NFkB inh, Beta apoptosis, Jurkat NFkB inh, Mdm2-MdmX inh, CSC inhib)
CCOc1cc(/C=N/O)cc(Br)c1OCC	none
CC(C)(O)[C@@H]1CC[C@@](C)(C2CC[C@]3(C)C2[C@H](O)CC2[C@@]4(C)CC[C@H](O)C(C)(C)C4[C@@H](O[C@H]4O[C@@H](CO)[C@H](O)[C@@H](O)[C@@H]4O[C@@H]4O[C@H](CO)[C@@H](O)[C@H](O)[C@H]4O)C[C@]23C)O1 (stereo in doubt)	none
COc1cnn(-c2cccc(C)c2)c(=O)c1Cl	none | Gli antag conf inactive | SufuKO cytotox inactive | Wnt3a cs inactive
CCOc1ccc(C(=O)/C=C/c2ccc(OC)c(OC)c2)cc1	none
COc1ccc(-c2cc(C(=O)N3CCCCCC3)c3ccccc3n2)cc1	none (no result: Beta apoptosis, CSC inhib) | Gli antag conf inactive | SufuKO cytotox inactive | Wnt3a cs inactive
Nc1ncnc2c(C3OC(CO)C(O)C3O)c[nH]c12 (stereo not given)	Gli-Sufu antag 86.7 (no result: 697 NFkB inh, Beta apoptosis, Jurkat NFkB inh, Mdm2-MdmX inh, CSC inhib) | Gli antag conf 89.2 | SufuKO cytotox 85.5 | Wnt3a cs 100.9
Cc1cc(=O)oc2cc(OCC(=O)N/N=C/c3ccccc3O)ccc12	none (no result: CSC inhib)
COc1ccc(OC)c(NC(=O)COC(=O)c2ccc(-n3cnnn3)cc2)c1	Gli-Sufu antag 69 | Gli antag conf inactive | SufuKO cytotox inactive | Wnt3a cs inactive
Fc1ccc2[nH]c3c(NCc4ccccc4)ncnc3c2c1	Gli-Sufu antag 60 | Gli antag conf 68 | SufuKO cytotox inactive | Wnt3a cs 34
Cc1ccccc1NC(=O)Cn1nnc(C(=O)NCc2ccco2)c1N	none
[O-][n+]1c2ccccc2[n+]([O-])c2cc(O)ccc21	none
Cc1cc(C)n(-c2nnc(C)n2/N=C/c2ccco2)n1	none | Gli antag conf inactive | SufuKO cytotox inactive | Wnt3a cs inactive
CCN1CCN(C(=O)c2ccc3c(Cl)c4c(nc3c2)CCCC4)CC1	none
O=C(Nc1ccc(C(F)(F)F)cc1)C1CCN(S(=O)(=O)c2ccc(N3CCCC3=O)cc2)CC1	Gli-Sufu antag 77, Beta apoptosis 101 | Gli antag conf 79 | SufuKO cytotox inactive | Wnt3a cs inactive
CNC(=O)c1c(NC(=O)C2=COCCO2)sc2c1CCN(C(=O)OC)C2	none (no result: Beta apoptosis)
Cc1ccc2[nH]c3c(N4CCN(Cc5ccccc5)CC4)ncnc3c2c1	none | Gli antag conf 53 | SufuKO cytotox 37 | Wnt3a cs inactive
COc1ccc(C(=O)N2CC(=O)Nc3ccc(F)cc3C2c2ccccc2)cc1 (stereo not given)	Gli-Sufu antag 67.2 (no result: 697 NFkB inh, Jurkat NFkB inh, Mdm2-MdmX inh) | Gli antag conf inactive | SufuKO cytotox inactive | Wnt3a cs inactive
O=C(Cc1cccs1)Nc1cccc(-c2nc3ccccc3o2)c1	Gli-Sufu antag 99 | Gli antag conf inactive | SufuKO cytotox inactive | Wnt3a cs inactive
Cc1ccc(NC(=O)COC(=O)c2c(-c3ccccc3)noc2C)c(C)c1	none (no result: CSC inhib)
COc1ccc(NC(=O)/C=C/c2ccc3c(c2)OCO3)cc1	none
O=C(N/N=C/c1sc(N2CCOCC2)nc1-c1ccccc1)c1ccccc1Cl	none
CN1c2ccccc2C(C)(C)C12C=Cc1cc(O)ccc1O2 (stereo not given)	none
CCC(C)NS(=O)(=O)c1ccc(S(=O)(=O)N2CCCC3(CCCCC3)C2)cc1 (stereo not given)	none | Gli antag conf inactive | SufuKO cytotox 25.6 | Wnt3a cs inactive
C=C(C)Cn1c(CN(C)Cc2ccccc2)nc2c1c(=O)n(C)c(=O)n2C	Gli-Sufu antag 58 | Gli antag conf inactive | SufuKO cytotox 38 | Wnt3a cs inactive
COc1ccc(NC(=O)Nc2nc3ccccc3s2)cc1	none
COc1cc(OC)c2c(-c3ccccc3)cc(=O)oc2c1C(CC(=O)N1CCCC1)c1ccc2c(c1)OCO2 (stereo not given)	none
C#CCNC(=O)C1CCN(c2ccc(S(=O)(=O)N3CCOCC3)cc2Cl)CC1	none
CCOC(=O)CN(C(=O)CSc1nnc(-c2cccc(OC)c2)o1)c1ccc(F)cc1	Gli-Sufu antag 99 | Gli antag conf inactive | SufuKO cytotox inactive | Wnt3a cs inactive
Cc1cc(/C=C2/SC(=S)N(c3ccc([N+](=O)[O-])cc3)C2=O)c(C)n1-c1cccnc1	Gli-Sufu antag 80.8, Beta apoptosis 105.7 | Gli antag conf 82.3 | SufuKO cytotox inactive | Wnt3a cs inactive
c1ccc(-c2nnc(N3CCN(c4ccccn4)CC3)c3ccccc23)cc1	Gli-Sufu antag 61 | Gli antag conf inactive | SufuKO cytotox inactive | Wnt3a cs inactive
COc1cc(NC(=O)COc2cc3oc(=O)cc(C)c3cc2Cl)cc(OC)c1OC	none
COc1cc(OC)c2c(-c3cccc(-c4ccoc4)c3)cc(=O)oc2c1	none (no result: Beta apoptosis, Jurkat NFkB inh, CSC inhib)
Cc1cc(N2CCCC2=O)ccc1S(=O)(=O)NC1CCCCC1	none
O=C(NC1CCCCC1)C(c1ccncc1)N(C(=O)c1csnn1)c1cccc(F)c1 (stereo not given)	none
O=C(c1ccco1)N1CCN(C(=O)C2CC(=O)N(c3ccccc3)C2)CC1 (stereo not given)	none
O=C(Oc1ccc(Cl)c2cccnc12)N1CCOCC1	none
COc1ccccc1CNC(=O)[C@H](C)N1C(=O)N2CCc3c([nH]c4ccccc34)[C@@]2(C)C1=O	Gli-Sufu antag 65.9 | Gli antag conf inactive | SufuKO cytotox inactive | Wnt3a cs inactive
O=C(Cc1nnc(NC(=O)c2ccccc2)s1)N/N=C/c1ccc(O)cc1	none | Gli antag conf inactive | SufuKO cytotox inactive | Wnt3a cs inactive
COc1ccc2cc([C@@H](C)C(=O)O)ccc2c1	none | Gli antag conf inactive | SufuKO cytotox inactive | Wnt3a cs inactive
Cc1c(C(=O)Nc2ccc(Cl)cc2)c2ccccn2c1C(=O)c1ccc([N+](=O)[O-])cc1	none
CC(=O)NC(CC(=O)NC(C)c1ccc(Cl)cc1Cl)c1ccccc1 (stereo not given)	none
